Assay outcomes from PubChem BioAssay.
This is a sample that favours compounds with a hit; in the whole collection about 2.3% have one here.
Bcl-xL primary: inhibitors of human Bcl-xL, primary screen, biochemical, fluorescence polarization, HTS. Bcl-2-like protein 1 (Homo sapiens), Q07817. GST-Bcl-xL / FITC-Bim BH3 peptide fluorescence polarization. inhibition, % at 10.9 µM. 320,000 compounds, 0.7% hits;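 active = inhibition above the mean of all tested compounds plus 3 SD, cutoff set per campaign, cut at about 30% in these data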;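 also: 0% = DMSO wells and 100% = unlabeled Bim-BH3 peptide competitor; inhibitors lower millipolarization by displacing the labeled peptide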
Target sequence (Q07817 whole entry, looked up): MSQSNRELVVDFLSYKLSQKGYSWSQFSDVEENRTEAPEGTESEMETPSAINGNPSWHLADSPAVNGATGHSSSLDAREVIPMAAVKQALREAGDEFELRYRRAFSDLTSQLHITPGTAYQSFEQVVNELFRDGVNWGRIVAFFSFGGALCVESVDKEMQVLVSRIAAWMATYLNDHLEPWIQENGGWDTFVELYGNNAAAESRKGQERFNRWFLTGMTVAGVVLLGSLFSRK
Bim-Mcl-1: inhibitors of Bim peptide binding to Mcl-1, primary screen, biochemical, bead-based flow cytometry, multiplex; Induced myeloid leukemia cell differentiation protein Mcl-1 (Homo sapiens), Q07820; Bim peptide-Mcl-1 binding; inhibition, % at 10 µM; 190,000 compounds, 0.1% hits; in the data active = inhibition above about 40%;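 also: 0% = no compound tracer wells and 100% = peptide blocker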
MCL1-BIM inh: inhibitors of MCL1 binding to BIM-BH3, primary screen, biochemical, fluorescence polarization. inhibition, % at 10.9 µM. Induced myeloid leukemia cell differentiation protein Mcl-1 (Homo sapiens), Q07820. GST-MCL1 / FITC-Bim-BH3 fluorescence polarization. AID 2057, 2009. 320,000 compounds, 0.68% hits;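 active = inhibition above the mean inhibition of all tested compounds plus 3 SD, set per campaign, cut at about 40% in these data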;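 also: 0% = DMSO wells and 100% = unlabeled Bim-BH3 peptide control; higher means more loss of mP so more displacement of Bim peptide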
GLD-1 RNA inh: GLD-1/TGE RNA complex disruptors, primary screen, biochemical, fluorescence polarization. purified GLD-1 + fluorescein TGE RNA. Female germline-specific tumor suppressor gld-1 (Caenorhabditis elegans), Q17339. 320,000 compounds, 0.44% hits. inhibition, % at 5.96 µM. AID 2280, 2010;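 active = percent inhibition above a per-plate cutoff, the plate mean of test compounds plus 3 SD, cut at about 30% in these data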;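 also: 0% = DMSO wells with GLD-1 and probe and 100% = wells lacking GLD-1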
Mcl1-Noxa inh: Mcl-1/Noxa binding inhibitors, primary screen, biochemical, TR-FRET, 1536-well | inhibition, % at 21.7 µM | Induced myeloid leukemia cell differentiation protein Mcl-1 (Homo sapiens), Q07820 | 220,000 compounds, 1.5% hits | TR-FRET Mcl-1/Noxa peptide binding, 2 h;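 active = compounds that cut the protein-peptide binding signal by more than 50% relative to plate controls in a single-dose test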;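 also: His-tagged Mcl-1 with rhodamine Noxa BH3 peptide and terbium anti-His antibody; 0% = Mcl-1 plus Noxa peptide wells and 100% = peptide-only wells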
Mcl1 Bid PPI: Mcl-1/Bid binding inhibitors, primary screen, biochemical, TR-FRET, 1536-well; TR-FRET Mcl-1/Bid-Dy647 peptide binding; Induced myeloid leukemia cell differentiation protein Mcl-1 (Homo sapiens), Q07820; 220,000 compounds, 0.97% hits; AID 1021, 2008; inhibition, % at 21.7 µM;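 active = compounds that cut the binding signal by more than half at the single screening dose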;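 also: His-tagged Mcl-1 with europium anti-His antibody binding Bid BH3 peptide; 0% = Mcl-1 plus peptide wells and 100% = peptide-only wells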
Bcl-xL conf: Bcl-xL inhibitors blocking Bim BH3 binding, confirmation, counter-screen for MCL1 inhibitor project, biochemical, fluorescence polarization; inhibition, % at 10.9 µM; 1,700 compounds, 54% hits; GST-Bcl-xL / FITC-Bim BH3 peptide FP binding; AID 2166, 2009; shares compounds with MCL1-BIM inh;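 active = inhibition above a cutoff equal to the mean inhibition of all tested compounds plus 3 SD, cut at about 30% in these data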;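 also: 0% = DMSO wells and 100% = unlabeled Bim BH3 control peptide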
MCL1 BIM confirm: inhibitors of MCL1 binding to BIM-BH3, confirmation, biochemical, fluorescence polarization, triplicate; 1,700 compounds, 61% hits; GST-MCL1 / FITC-Bim-BH3 fluorescence polarization; inhibition, % at 10.9 µM; AID 2168, 2009; shares compounds with MCL1-BIM inh;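 active = inhibition above the average of all tested compounds plus 3 SD, cut at about 40% in these data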;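 also: 0% = DMSO wells and 100% = unlabeled Bim-BH3 control peptide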
The depositor's hits bear a star; . = no result given; + = active, no number.

SMILES | Bcl-xL primary | Bim-Mcl-1 | MCL1-BIM inh | GLD-1 RNA inh | Mcl1-Noxa inh | Mcl1 Bid PPI | Bcl-xL conf | MCL1 BIM confirm
O=C(CSc1nc2ccccc2o1)N/N=C/c1ccc(O)c(O)c1 | 4.0 | . | 20.8 | 8.3 | 36.6 | -132.4 | . | .
O=C(O)COc1ccccc1C(Nc1ccccn1)c1cc(Cl)c2cccnc2c1O (centres undefined) | 19.4 | -5.0 | 78.6* | 5.6 | 90.6* | 74.4* | 26.6 | 88.7*
Cc1c(NS(=O)(=O)c2cc(C(=O)N(C)Cc3ccccc3)ccc2Cl)c(=O)n(-c2ccccc2)n1C | . | . | . | 1.8 | . | . | . | .
Cc1cc(C)cc(OCC(=O)Nc2ccccc2C(=O)N2CCOCC2)c1 | 1.0 | . | 0.8 | 2.1 | . | . | . | .
Cc1cccc(NC(=O)CN2C(=O)N/C(=C/c3cc(C)n(-c4cccnc4)c3C)C2=O)c1 | 1.7 | 0.0 | 1.0 | -5.6 | 16.3 | -25.0 | . | .
CC1(C(=O)NNC(=S)NCc2ccco2)CC1(Cl)Cl (centres undefined) | 4.1 | -4.0 | 5.5 | 10.6 | -2.4 | -36.0 | . | .
O=C(O)C1Nc2c(O)cc(Cl)c([N+](=O)[O-])c2C2C=CCC12 (centres undefined) | 78.0* | 9.0 | 101.2* | 6.1 | 104.5* | 97.3* | 43.2* | 101.3*
CN1CC=C2C(C#N)=C(N)C(C#N)(C#N)[C@H](c3cccs3)[C@H]2C1 | 112.1* | . | 118.1* | 79.0* | 10.6 | -14.2 | 62.9* | 70.8*
NC(=O)c1ccsc1NC(=O)COC(=O)CSc1ccc(Cl)cc1 | 2.9 | 0.0 | -3.0 | -2.2 | 8.8 | -82.7 | . | .
CCOC(=O)CN(C(=O)CNC(=O)c1ccco1)C(C(=O)NC1CCCCC1)c1cccs1 (centres undefined) | 51.6* | -4.0 | 92.0* | 27.2 | -2.0 | 0.8 | 46.2* | 52.3*
Cc1ccc(S(=O)(=O)N(C)C)cc1NC(=O)CN1CCCC1 | -2.8 | . | -18.7 | 11.7 | . | . | . | .
CCOC(=O)c1nnc(-c2ccc(C)cc2)nc1Sc1ccccc1Cl | -3.2 | 2.0 | -1.5 | 7.9 | 14.0 | -2.6 | . | .
CCOC(=O)C1CCCN(C(=O)c2cccc([N+](=O)[O-])c2C)C1 (centres undefined) | 2.5 | -3.0 | 1.2 | 3.1 | 15.6 | 2.1 | . | .
CN1C(=O)N(CC(=O)Nc2nccs2)C(=O)C12CCCCC2 | 2.3 | . | 8.5 | 4.0 | . | . | . | .
Cc1ccc2c(c1)c1c(n2CC(O)Cn2nc(C)c(Br)c2C)C(=O)CCC1 (centres undefined) | 1.4 | 3.0 | -4.1 | -5.2 | 9.3 | -7.8 | . | .
c1ccc(-c2nnc(CSc3ccc4c(c3)OCCO4)o2)cc1 | 4.3 | -3.0 | 6.0 | -1.8 | 15.7 | -4.1 | . | .
CCOC(=O)C(C#N)=C1CCN(Cc2ccccc2)CC1 | 58.3* | . | 60.4* | 28.6 | . | . | 36.5* | 35.6
O=C1C(Nc2cccc(O)c2)=C(N2CCCCC2)C(=O)c2ccccc21 | 56.8* | 3.0 | 54.6* | 70.6* | 30.3 | -61.8 | 19.3 | 37.3
CCN(CC)c1ccc2cc(-c3nc(-c4ccc(OC)cc4)cs3)c(=O)oc2c1 | 106.7* | . | 110.5* | 66.8* | -0.7 | -19.1 | 114.5* | 133.9*
N#C/C(=C\c1ccc(O)c(O)c1)C(=O)Nc1cccc2ncccc12 | 18.0 | . | 70.5* | -30.8 | . | . | 33.3* | 68.9*
Nc1nnnn1/N=C/c1cc(Cl)cc(Cl)c1O | 109.4* | . | 133.0* | 78.5* | . | . | 133.9* | 147.9*
